Bioassay records (PubChem)
UCHL1 inh – human UCHL1 deubiquitinase inhibition | purified UCHL1, Ub-rhodamine cleavage fluorescence | inhibition, % at 20 µM | 47,000 tested, 0.2% active
USP10 block – human USP10 deubiquitinase inhibition; AID 1645856; purified USP10, Ub-rhodamine fluorescence, 60 min; 47,000 tested, 1.1% active; inhibition, % at 20 µM
USP8 block – blocks human USP8 ubiquitin-rhodamine cleavage; P40818; purified USP8, Ub-rhodamine cleavage fluorescence, 30 min; inhibition, % at 20 µM; 47,000 tested, 4.2% active; AID 1645853
USP7 inh – inhibitors of human USP7 deubiquitinase; Q93009; inhibition, % at 20 µM; AID 1645854; purified USP7, Ub-rhodamine cleavage fluorescence; 47,000 tested, 0.3% active
USP17 block – human USP17-like deubiquitinase inhibition; 47,000 tested, 6.5% active; AID 1645855; purified USP17, Ub-rhodamine cleavage fluorescence, 3 h; A8MUK1; inhibition, % at 50 µM
USP30 inh – inhibitors of human USP30 deubiquitinase; Q70CQ3; 47,000 tested, 5.3% active; purified USP30, Ub-rhodamine cleavage fluorescence; inhibition, % at 25 µM; AID 1645860
Of the large screens only hits and unclear results are named; the others gave an inactive call. Sampled rows, rich in hits. Any-hit rate of the full collection: about 12%. Cut-off read from the data, not from the text of the source: active = inhibition above about 30%; inactive = the rest.

Cc1cccc(S(=O)(=O)NCc2c(C)nc3sc(C)nn23)c1	none
Cc1nn(-c2ccccc2)c2[nH]c(=O)c(CNCCN3CCOCC3)cc12	none
COc1ccccc1-c1nc2c([nH]1)c(=O)n(C)c(=O)n2C	none
COc1ccccc1-c1nc(Cn2nnc(C(=O)Nc3cc(C)cc(C)c3)c2N)c(C)o1	USP17 block 66, USP30 inh 35
Cc1cc(C(=O)NCCN2CCCCC2)c2cccc(C)c2n1	none
CC1CCN(S(=O)(=O)N2CCCC(C(=O)NCc3ccccc3)C2)CC1 (centres undefined)	USP30 inh 36
O=C(Cn1c(=O)n(C2CCCC2)c2ncccc21)Nc1ccc(Cl)cc1	none
NC(=O)c1ccccc1OCC(=O)N1CCc2ccccc21	USP17 block 62, USP30 inh 76
O=C(Oc1ccccc1Br)c1ccc(Cl)c(S(=O)(=O)N2CCCCC2)c1	USP8 block 31
Cc1ccc(S(=O)(=O)c2cnc3ccccc3c2N2CCCCCC2)cc1	none
COc1ccc(NC(=O)CN2C(=O)CC(c3ccccc3)S(=O)(=O)c3ccccc32)cc1 (centres undefined)	USP17 block 31
Cc1nn2c(S(=O)(=O)NCc3cccc(F)c3)c(C)nc2s1	none
CCc1nc(N2CCCC2)c2oc3ccccc3c2n1	none
CCOc1ccccc1N(C(=O)c1ccc2c(c1)OCCO2)C(C(=O)NC1CCCCC1)c1ccc(O)cc1 (centres undefined)	none
Cc1cc(=O)n2[nH]c(CN(c3ccccc3)S(=O)(=O)c3ccc(Cl)cc3)nc2n1	none
NC(=O)c1cc(C2CN(C(=O)c3cccnc3)CCO2)nc2ccccc12 (centres undefined)	none
CCN(c1ccccc1)S(=O)(=O)c1ccc(C(=O)Nc2nc3ccc(F)cc3s2)cc1	USP17 block 55
CCN1C(=O)Cc2cc(NS(=O)(=O)c3ccc(OC)cc3)ccc21	none
Cc1cc(C)c(S(=O)(=O)Nc2ccc(Cn3cncn3)cc2)c(C)c1	none
COc1ccc(CNC(=O)CCn2c(=O)c3sccc3n(Cc3cccc([N+](=O)[O-])c3)c2=O)cc1	none
Cc1cccc(NC(=O)CSc2nnc(NC(=O)c3ccc4ccccc4c3)s2)c1	USP10 block 44
O=C(O)CSc1nnc(-c2ccc3ccccc3c2)o1	none
O=C(Nc1nnc(CCc2ccccc2)s1)C(=O)c1c[nH]c2ccccc12	USP30 inh 35
CCOc1ccc(NC(=O)Cn2c(=O)n(CCC(=O)NCc3ccccc3OC)c(=O)c3ccccc32)cc1	USP10 block 34, USP8 block 32, USP17 block 52, USP30 inh 50
CC(C(=O)NCCc1ccccc1)n1nc(-c2ccccc2)c2cc(Cl)ccc21 (centres undefined)	USP8 block 31, USP17 block 48, USP30 inh 55
O=C(NCc1cccnc1)C1CCN(c2cc(N3CCOCC3)ncn2)CC1	USP30 inh 43
COc1ccc(CCn2cnc3c([nH]c4ccccc43)c2=O)cc1	USP17 block 34, USP30 inh 96
CCc1ccc(S(=O)(=O)N2CCCC(c3nnc(C(F)(F)F)o3)C2)cc1 (centres undefined)	none
O=C(Cn1cnc(-c2ccccc2)cc1=O)Nc1ccc(Oc2ccccc2)cc1	USP8 block 46
CSc1ccccc1C(=O)Nc1sc2c(c1C(N)=O)CCC(C)C2 (centres undefined)	USP17 block 80
O=C(c1ccccc1)N1CC[C@@H]2CN(C(=O)C3CCCCC3)[C@@H]2C1	none
O=C(c1cc(S(=O)(=O)Nc2ccc(Cl)cc2)ccc1Cl)N1CCCc2ccccc21	USP10 block 36
Cc1cccc(-n2ccnc(SCC(=O)Nc3ccc(Cl)cc3F)c2=O)c1	USP8 block 49, USP17 block 76, USP30 inh 49
COc1cn(-c2ccc(F)cc2)nc1C(=O)Nc1ccc(Cl)cc1Cl	USP8 block 49
CCc1nc(Nc2ccc3c(c2)SC2=NCCN23)c2oc3ccccc3c2n1	USP17 block 61, USP30 inh 41
COc1ccc(NC(=O)Cn2c(=O)n(CCC(=O)NCc3ccccc3)c(=O)c3sccc32)cc1Cl	USP10 block 49, USP17 block 47
O=c1cc(-c2cncc(-c3cc4ccccc4o3)c2)nc(-c2ccccc2)[nH]1	none
COc1ccc(NC(=O)Cn2cc(C(=O)c3ccccc3)c(=O)c3cc(Cl)ccc32)cc1OC	USP10 block 33
Cc1cccc(Cn2c(SCC(=O)O)nc3c2c(=O)[nH]c(=O)n3C)c1	none
CC1=Nc2cc(C(=O)N3CCC(Cc4ccccc4)CC3)ccc2Sc2ccccc21	none
CC1Oc2ccc(NC(=O)c3cc(-c4ccc(Cl)cc4)on3)cc2NC1=O (centres undefined)	none
Cc1ccc2[nH]c3c(=O)n(CC4CCCO4)cnc3c2c1 (centres undefined)	USP17 block 68, USP30 inh 44
CCC1=C(c2ccc(C)cc2)S(=O)(=O)NC1=NCC(=O)NCc1ccc(OC)cc1	none
CCOc1ccccc1NC(=O)c1cc(S(=O)(=O)N2CCCCC2)ccc1F	none
CCOc1ccc(C(=O)Cn2c(=O)n(Cc3ccccc3)c(=O)c3cc(Cl)ccc32)cc1Cl	none
Cc1cnnn1-c1ccc(C(=O)Nc2ccccc2C(F)(F)F)cc1	none
O=C(NC1CCc2ccccc21)C(c1ccccc1)c1ccccc1 (centres undefined)	none
CCn1cc(-c2nc(-c3ccccn3)no2)c(=O)c2cc(F)ccc21	USP17 block 58
Cc1ccc(NCc2cc(=O)n3cc(C)ccc3n2)c(C)c1	none
Cc1ccc(NC(=O)C2CCN(c3nc4nc[nH]c(=O)c4s3)CC2)cc1F	USP8 block 39
COc1cccc(NC(=O)CCc2c(C)nc3c(c2C)c(=O)n(C)c(=O)n3C)c1	USP30 inh 35
O=c1c2[nH]c3ccc(F)cc3c2ncn1Cc1ccc2c(c1)OCO2	none
COc1ccccc1C1CN2C(=O)N(c3ccc(C)cc3)C(=O)[C@]2(C)c2[nH]c3ccccc3c21 (some centres undefined)	none
CC[C@H]1OC(=O)[C@@H](C)[C@H](O[C@H]2CC(C)(OC)[C@@H](O)[C@@H](C)O2)[C@H](C)[C@@H](O[C@H]2O[C@@H](C)C[C@@H](N(C)C)[C@@H]2O)C(C)(O)C[C@@H](C)C(=O)[C@H](C)[C@@H](O)[C@]1(C)O (some centres undefined)	none
Cc1ccc(-c2nc(CNC(=O)Cc3ccccc3)cs2)cc1	none
COc1ccc(NC(=O)Cn2c(=O)n(C3CCCC3)c(=O)c3cc(OC)c(OC)cc32)cc1OC	USP17 block 39
O=C(CSc1ccc2nnc(-c3ccncc3)n2n1)Nc1cccc(C(F)(F)F)c1	USP8 block 89.6, USP17 block 47.3
CC(NC(=O)CNC(=O)c1ccc2c(c1)OCO2)c1cc2ccccc2o1 (centres undefined)	USP17 block 42
O=C(NCC(c1ccc(Cl)cc1)N1CCOCC1)c1cc(-c2ccccc2)on1 (centres undefined)	none
COc1ccc(-c2cn3ccc4cc(OC)c(OC)cc4c3c2-c2ccc(OC)c(OC)c2)cc1	USP8 block 31
